Test results: PubChem BioAssay (EPA / NIEHS)
The source made the active and inactive calls. Rule for the calls: active = hit-call score of the fitted dose curve at least 0.9, where 1 is the maximum; inactive = score below 0.9.

Tests used:
[1] = read-out: Interleukin-8 (IL8), CXCL8 (gene 3576); test: BSK_CASM3C_IL8: BioMAP Diversity Plus: CASM3C Assay for Interleukin-8 (IL8) Biomarker Activity (AID 2283042); conditions: primary human coronary artery smooth muscle cells; actives raise or lower the signal;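 note: IL-8 protein level quantified by ELISA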
[2] = read-out: Human Leukocyte Antigen - DR isotype (HLADR), HLA-DRA (gene 3122); test: BSK_CASM3C_HLADR: BioMAP Diversity Plus: CASM3C Assay for Human Leukocyte Antigen - DR isotype (HLADR) Biomarker Activity (AID 2283043); conditions: primary human coronary artery smooth muscle cells; actives raise or lower the signal;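 note: cell-surface HLA-DR protein level quantified by ELISA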
[3] = read-out: Macrophage colony-stimulating factor (MCSF), CSF1 (gene 1435); test: BSK_CASM3C_MCSF: BioMAP Diversity Plus: CASM3C Assay for Macrophage colony-stimulating factor (MCSF) Biomarker Activity (AID 2283044); conditions: primary human coronary artery smooth muscle cells; actives raise or lower the signal;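 note: M-CSF protein amount quantified by ELISA after 24 h exposure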
[4] = read-out: Low-density lipoprotein receptor (LDLR), LDLR (gene 3949); test: BSK_CASM3C_LDLR: BioMAP Diversity Plus: CASM3C Assay for Low-density lipoprotein receptor (LDLR) Biomarker Activity (AID 2283045); conditions: primary human coronary artery smooth muscle cells; actives raise or lower the signal;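 note: LDLR protein level on the cell surface quantified by ELISA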
[5] = read-out: Monocyte Chemoattractant Protein-1 (MCP1), CCL2 (gene 6347); test: BSK_CASM3C_MCP1: BioMAP Diversity Plus: CASM3C Assay for Monocyte Chemoattractant Protein-1 (MCP1) Biomarker Activity (AID 2283046); conditions: primary human coronary artery smooth muscle cells; actives raise or lower the signal;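 note: MCP-1 level quantified by ELISA 24 h after dosing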
[6] = BSK_CASM3C_Proliferation: Cell Proliferation Assessment in the BioMAP Diversity Plus: CASM3C Assay (AID 2283047); conditions: primary human coronary artery smooth muscle cells;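 note: sulforhodamine B total protein stain as relative cell number at 560 nm; sub-confluent cells exposed 48 h before staining; fitted both ways against DMSO so gain or loss of cell number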
[7] = read-out: Monokine induced gamma interferon (MIG), CXCL9 (gene 4283); test: BSK_CASM3C_MIG: BioMAP Diversity Plus: CASM3C Assay for Monokine induced gamma interferon (MIG) Biomarker Activity (AID 2283048); conditions: primary human coronary artery smooth muscle cells; actives raise or lower the signal;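 note: MIG protein level measured by ELISA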
[8] = read-out: serum amyloid A (SAA), SAA1 (gene 6288); test: BSK_CASM3C_SAA: BioMAP Diversity Plus: CASM3C Assay for serum amyloid A (SAA) Biomarker Activity (AID 2283049); conditions: primary human coronary artery smooth muscle cells; actives raise or lower the signal;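 note: SAA protein level quantified by ELISA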
[9] = BSK_CASM3C_SRB: Viability Assessment in the BioMAP Diversity Plus: CASM3C Assay (AID 2283050); conditions: primary human coronary artery smooth muscle cells;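 note: total protein by SRB staining as cytotoxicity measure in parallel cultures; cells exposed to compound for 24 h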
[10] = read-out: Thrombomodulin, THBD (gene 7056); test: BSK_CASM3C_Thrombomodulin: BioMAP Diversity Plus: CASM3C Assay for Thrombomodulin Biomarker Activity (AID 2283051); conditions: primary human coronary artery smooth muscle cells; actives raise or lower the signal;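 note: thrombomodulin protein level measured by ELISA 24 h after dosing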
[11] = read-out: Tissue Factor, F3 (gene 2152); test: BSK_CASM3C_TissueFactor: BioMAP Diversity Plus: CASM3C Assay for Tissue Factor Biomarker Activity (AID 2283052); conditions: primary human coronary artery smooth muscle cells; actives raise or lower the signal;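 note: cell surface tissue factor protein level read by ELISA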
[12] = read-out: Interferon-gamma inducible Protein 10 (IP10), CXCL10 (gene 3627); test: BSK_hDFCGF_IP10: BioMAP Diversity Plus: hDFCGF Assay for Interferon-gamma inducible Protein 10 (IP10) Biomarker Activity (AID 2283053); conditions: primary human foreskin fibroblasts; actives raise or lower the signal
How it was run: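 ELISA read-out of IP-10 (CXCL10) from primary human skin fibroblasts, 24 h after compound addition. Gain or loss of signal versus DMSO baseline, bidirectional curve fitting.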

[13] = read-out: Urokinase-type plasminogen activator receptor (uPAR), PLAUR (gene 5329); test: BSK_CASM3C_uPAR: BioMAP Diversity Plus: CASM3C Assay for Urokinase-type plasminogen activator receptor (uPAR) Biomarker Activity (AID 2283054); conditions: primary human coronary artery smooth muscle cells; actives raise or lower the signal;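 note: cell-surface uPAR protein level quantified by ELISA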
[14] = read-out: Vascular cell adhesion molecule 1 (VCAM1), VCAM1 (gene 7412); test: BSK_CASM3C_VCAM1: BioMAP Diversity Plus: CASM3C Assay for Vascular cell adhesion molecule 1 (VCAM1) Biomarker Activity (AID 2283055); conditions: primary human coronary artery smooth muscle cells; actives raise or lower the signal;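 note: VCAM-1 protein level quantified by ELISA on the cells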
[15] = read-out: Collagen III, COL3A1 (gene 1281); test: BSK_hDFCGF_CollagenIII: BioMAP Diversity Plus: hDFCGF Assay for Collagen III Biomarker Activity (AID 2283056); conditions: primary human foreskin fibroblasts; actives raise or lower the signal
How it was run: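 Response relative to DMSO, fitted in both directions, reflects ELISA-measured collagen III in human primary skin fibroblasts 24 h after compound addition.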

[16] = read-out: Epidermal growth factor receptor (EGFR), EGFR (gene 1956); test: BSK_hDFCGF_EGFR: BioMAP Diversity Plus: hDFCGF Assay for Epidermal growth factor receptor (EGFR) Biomarker Activity (AID 2283057); conditions: primary human foreskin fibroblasts; actives raise or lower the signal
How it was run: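 ELISA readout of EGFR on human dermal fibroblasts (primary foreskin cells), 24 h post-dosing; bidirectional curve fit vs DMSO baseline, gain or loss of signal scored.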

[17] = read-out: Interleukin-8 (IL8), CXCL8 (gene 3576); test: BSK_hDFCGF_IL8: BioMAP Diversity Plus: hDFCGF Assay for Interleukin-8 (IL8) Biomarker Activity (AID 2283058); conditions: primary human foreskin fibroblasts; actives raise or lower the signal
How it was run: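 Fibroblast monolayers (human foreskin, hDFCGF) received test chemical for 24 h before ELISA detection of IL-8; either increases or decreases relative to DMSO count as activity.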

[18] = BSK_hDFCGF_Proliferation: Cell Proliferation Assessment in the BioMAP Diversity Plus: hDFCGF Assay (AID 2283059); conditions: primary human foreskin fibroblasts;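 note: curves fitted for both rise and fall of signal versus DMSO baseline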
How it was run: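 This proliferation readout used SRB total-protein staining of human foreskin fibroblasts […], normalized to DMSO with bidirectional curve fitting.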

[19] = read-out: Macrophage colony-stimulating factor (MCSF), CSF1 (gene 1435); test: BSK_hDFCGF_MCSF: BioMAP Diversity Plus: hDFCGF Assay for Macrophage colony-stimulating factor (MCSF) Biomarker Activity (AID 2283060); conditions: primary human foreskin fibroblasts; actives raise or lower the signal
How it was run: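 fibroblasts (human foreskin, primary), 24 h post-dose; M-CSF by ELISA; bidirectional fit, DMSO = baseline.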

[20] = read-out: Tissue plasminogen activator (tPA), PLAT (gene 5327); test: BSK_BE3C_tPA: BioMAP Diversity Plus: BE3C Assay for Tissue plasminogen activator (tPA) Biomarker Activity (AID 2283041); conditions: primary human bronchial epithelial cells; actives raise or lower the signal
How it was run: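 ELISA read-out of tPA on human primary bronchial epithelial cells, 24 h post-dosing; bidirectional fit vs DMSO negative control/baseline.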

Measured: AC50

N#CC(Br)(Br)C(N)=O
not listed: [20]
inactive: all other assays above

Cc1ccc(N)c(N)c1
active: [10] 13.7 µM | [12] 3.97 µM | [14] 8.46 µM | [15] 6.88 µM
not listed: [18]
inactive: all other assays above

CC(O)CCO (centres undefined)
not listed: [18]
inactive: all other assays above

O=C(O)C1C2CCC(O2)C1C(=O)O (centres undefined)
active: [20] 18.6 µM | [2] 4.92 µM | [5] 21.8 µM | [15] 24.3 µM
not listed: [3] | [6] | [18]
inactive: all other assays above

CN(C)[C@@H]1C(=O)C(C(N)=O)=C(O)[C@@]2(O)C(=O)C3=C(O)c4c(O)cccc4[C@@](C)(O)[C@H]3C[C@@H]12
not listed: [18] | [20]
inactive: all other assays above

CCC12COCN1COC2
active: [6] 4.32 µM
not listed: [20]
inactive: all other assays above

Oc1ccccc1Cl
not listed: [20]
inactive: all other assays above

COC(=O)c1ccccc1N
not listed: [20]
inactive: all other assays above

CC(C)(C)OOC(C)(C)CCC(C)(C)OOC(C)(C)C
not listed: [18] | [20]
inactive: all other assays above

OCCCl
not listed: [20]
inactive: all other assays above

COC(=O)Nc1nc2ccccc2[nH]1
active: [2] 5.43 µM | [6] 8.49 µM | [13] 9.38 µM | [18] 0.224 µM
not listed: [20]
inactive: all other assays above

CCN(CC)CCO
not listed: [18] | [20]
inactive: all other assays above

[As]#[In]
not listed: [20]
inactive: all other assays above

Cc1cccc(N)c1N
active: [3] 3.73 µM | [10] 9.78 µM | [14] 13.8 µM | [19] 0.853 µM
not listed: [20]
inactive: all other assays above

c1ccc(N=Nc2ccccc2)cc1
not listed: [20]
inactive: all other assays above

CC(C)(O)c1cnn2c(-c3ccc(F)c(-c4c(F)cccc4C#N)c3)cnc2n1
active: [2] 32.9 µM | [6] 26.1 µM | [15] 5.96 µM
not listed: [18] | [20]
inactive: all other assays above

CC(C)COC(=O)c1ccccc1C(=O)OCC(C)C
active: [10] 20 µM | [12] 30.3 µM | [15] 23.9 µM | [19] 14.4 µM
not listed: [20]
inactive: all other assays above

CNC(=O)Oc1cccc2c1OC(C)(C)C2
not listed: [18] | [20]
inactive: all other assays above

CS(=O)(=O)NC(=O)c1cc(Oc2ccc(C(F)(F)F)cc2Cl)ccc1[N+](=O)[O-]
active: [2] 20 µM
not listed: [11] | [18] | [20]
inactive: all other assays above

Cc1ccc(N=C=O)cc1N=C=O
active: [2] 28.5 µM | [6] 20 µM
not listed: [18] | [20]
inactive: all other assays above

CN(C)C(=O)Nc1ccc(Cl)cc1
not listed: [20]
inactive: all other assays above

Oc1ccc2ccc3cccc4ccc1c2c34
active: [2] 13.7 µM | [4] 10.5 µM | [8] 30.4 µM | [9] 30.1 µM | [10] 16.3 µM | [12] 10.3 µM | [13] 27 µM | [15] 14.6 µM | [19] 10.4 µM
inactive: [1] | [3] | [5] | [7] | [11] | [14] | [16] | [17]

CO[C@@H]1[C@H](OC(=O)NC(=O)CCl)CC[C@]2(CO2)[C@H]1[C@@]1(C)O[C@@H]1CC=C(C)C
active: [2] 8.37 µM | [6] 1.99 µM | [12] 5.48 µM | [14] 6.2 µM | [15] 2.63 µM | [16] 9.51 µM | [17] 11.5 µM | [19] 6.58 µM
not listed: [18] | [20]
inactive: all other assays above

CCCCC(CC)COC(=O)c1ccc(C(=O)OCC(CC)CCCC)c(C(=O)OCC(CC)CCCC)c1 (centres undefined)
not listed: [18] | [20]
inactive: all other assays above

Nc1cc(Cl)cc(C(=O)O)c1Cl
not listed: [20]
inactive: all other assays above

c1ccc(C2CO2)cc1 (centres undefined)
not listed: [18] | [20]
inactive: all other assays above

O=C1CCCO1
not listed: [20]
inactive: all other assays above

Cn1cc(-c2ccccc2)c(=O)c(-c2cccc(C(F)(F)F)c2)c1
active: [13] 5.18 µM
not listed: [20]
inactive: all other assays above

CCCCCCCCCCCCCN1CC(C)OC(C)C1 (centres undefined)
not listed: [18] | [20]
inactive: all other assays above

ClC1=C(Cl)[C@]2(Cl)[C@H]3[C@H]([C@@H]4C=C[C@H]3C4)[C@@]1(Cl)C2(Cl)Cl
active: [1] 37.4 µM | [2] 34 µM | [3] 29 µM | [4] 32.6 µM | [5] 34 µM | [6] 34.3 µM | [7] 31.6 µM | [8] 31.7 µM | [9] 31.3 µM | [12] 19.3 µM | [13] 32 µM | [14] 38.9 µM | [15] 13.7 µM | [17] 31.3 µM | [19] 16.3 µM
inactive: [10] | [11] | [16]

COP(=S)(OC)SCN1C(=O)c2ccccc2C1=O
not listed: [18] | [20]
inactive: all other assays above

CCOc1cccc(C2(N3CCN(c4ccccc4)CC3)CCC(C)CC2)c1 (centres undefined)
not listed: [18] | [20]
inactive: all other assays above
